Assay outcomes from PubChem BioAssay.
Shown are actives, neighbours in structure and some others; about 7.8% of the full set was active somewhere.
ALOX15 inhib – blocks human 15-lipoxygenase activity | P16050 | purified 15hLO-1, xylenol orange hydroperoxide absorbance | Potency, µM (top dose mostly 57.1 µM), most hits filed as inhibitors | hit rate 1.4% among 74,000; further: nearly all actives have a fitted effect of over 55% in size
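Hydroperoxide formed from arachidonic acid (50 uM) by purified human 15hLO-1 (40 nM) oxidizes ferrous iron, and the ferric-xylenol orange complex is read at 573 versus 405 nm. Compounds were preincubated 15 min; reaction ran 6 min at room temperature.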
HEK293 cAMP cs – counter-screen for TSHR agonists: cAMP increase in parental HEK293; parental HEK293 CNG cAMP sensor, membrane potential fluorescence; Potency, µM (doses to about 57.1 µM), actives largely listed as activators; hit rate 2.5% among 73,000; further: nearly all actives have a fitted effect of over 55% in size
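Parental HEK 293 cells stably expressing a cAMP-gated CNG channel were loaded with membrane potential dye containing 100 uM RO 20-1724 for 60 min. Compound added for 30 min; depolarization read as fluorescence intensity at 590 nm.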
FLuc inh – blocks Photinus pyralis firefly luciferase activity; purified firefly luciferase, luminescence, 8 min; hit rate 2.2% among 72,000; Potency, µM (series often up to 57.1 µM), usual class: inhibitors; AID 411; P08659; further: nearly all actives have a fitted effect of over 40% in size
Target sequence (P08659 whole entry, looked up): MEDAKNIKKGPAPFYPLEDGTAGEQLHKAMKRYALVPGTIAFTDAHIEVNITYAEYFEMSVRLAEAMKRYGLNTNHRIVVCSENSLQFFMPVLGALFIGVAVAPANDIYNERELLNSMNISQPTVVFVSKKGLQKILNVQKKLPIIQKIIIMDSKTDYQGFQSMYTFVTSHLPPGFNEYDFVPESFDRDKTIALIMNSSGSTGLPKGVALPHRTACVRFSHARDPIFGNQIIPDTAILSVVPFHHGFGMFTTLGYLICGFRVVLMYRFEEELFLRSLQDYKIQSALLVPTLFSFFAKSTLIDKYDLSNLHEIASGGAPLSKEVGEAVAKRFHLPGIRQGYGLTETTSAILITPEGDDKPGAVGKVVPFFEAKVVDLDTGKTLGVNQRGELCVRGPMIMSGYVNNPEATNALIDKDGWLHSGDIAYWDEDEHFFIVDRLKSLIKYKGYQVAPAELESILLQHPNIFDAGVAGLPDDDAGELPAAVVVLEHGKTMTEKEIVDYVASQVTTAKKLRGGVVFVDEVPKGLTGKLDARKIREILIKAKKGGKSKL
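Substrate buffer containing 10 uM ATP (pH 7.2 imidazole, Mg2+, KCl, detergent, BSA) is dispensed, compound pinned in, then luciferase/luciferin detector mix added. After 8 min at ambient temperature, light output is measured.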
Tau fil binding – binders of human tau filaments. P10636. recombinant tau filaments, thioflavin S fluorescence, 15 h; filaments grown with octadecylsulfate alongside compound. hit rate 2% among 71,000. Potency, µM (series often up to 57.1 µM);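 further: actives lower thioflavin S fluorescence by blocking filaments or displacing dye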
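ThS-based fibril read: tau 1 uM final, inducer ODS 30 uM final, 37 C for 15 h, ex 450/em 510 nm.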
Bst PK mod – pyruvate kinase (B. stearothermophilus) modulation; purified pyruvate kinase, luminescence ATP production; ribose 5-phosphate activator present at AC10; AID 361; hit rate 1.2% among 51,000; Potency, µM; in the data active means potency below about 11 µM; inconclusive means mostly about 12 µM to 25 µM;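 the screen sought inhibitors and activators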
TSHR agonist – activates the human thyroid stimulating hormone receptor; P16473; Potency, µM (highest dose often 57.1 µM), usual class: activators; HEK293-CNG-TSHR cells (CNG channel as cAMP sensor), membrane potential dye, cAMP; hit rate 0.48% among 73,000; active means well fitted activation curve with a large enough effect in the main read-out, with a control signal flat, not every such curve was filed as active; inconclusive means small, poorly fitted or top-dose-only effect, or a change in a side signal; inactive means no such curve, though single readings can be large or run the other way; reference of the percent scale not stated here;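 further: the control signal comes from parental cells without the receptor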
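HEK 293 cells stably expressing TSHR and a cAMP-gated CNG channel; parental CNG-only cells as counterscreen. Cells preloaded 60 min with membrane potential dye plus 100 uM RO 20-1724, then compound 30 min; fluorescence read at 590 nm.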
A number is an active result; n = inactive; u = inconclusive; x = not tested or not shown; [ ] = dose if it differs, or a comment. Unless noted, the call rests on the fitted dose curve; in most records, active means well fitted curve in the direction sought with a large enough effect; inconclusive means small, poorly fitted or top-dose-only effect, or another doubt; inactive means no such curve, though single readings can be large; an effect the other way counts as inactive or inconclusive.

SMILES	ALOX15 inhib	HEK293 cAMP cs	FLuc inh	Tau fil binding	Bst PK mod	TSHR agonist
COCCNc1nc(-c2c(C)noc2C)nc2ccccc12	n	n	n[2.29 µM]	n	x	n
Cc1sc2nc3ccc(N4CCCCC4)nn3c(=O)c2c1C	n	u	n	n	n	u
Cn1c(C(=O)OC(C(=O)NC2CCCCC2)c2ccncc2)cc2sccc21 (stereo not drawn)	n	16µM	n	n	n	u
Cc1ccc2nc(NCc3ccccc3)[nH]c2c1	x	x	10µM	x	n	x
CCCCC(=O)Nc1cc(N(C)C)nc2ccccc12	n	u	n	n	n	u
CCN(CC)S(=O)(=O)c1cccc(-c2nnc(SCC(=O)c3cc(C)n(C)c3C)o2)c1	n	16µM	n	n	n	u
COC(=O)[C@@]1(Cc2ccc(OC)cc2)[C@H]2c3cc(C(=O)N4CCCC4)n(CCN4CCOCC4)c3C[C@H]2CN1C(=O)c1ccccc1	x	20µM	x	n	x	u
O=C1c2ccccc2N(Cc2ccc(Cl)cc2)C2=NCCN12	n	n	x	x	x	u
O=C(C1CCN(S(=O)(=O)N2CCC3(CC2)OCCO3)CC1)N1CCC(Cc2ccccc2)CC1	n	n	n	n	n	n
Cc1ccc(S(=O)(=O)N[C@H]2COC(=O)C/C=C\[C@@H](C)[C@H](NS(=O)(=O)c3ccc(C)cc3)COC(=O)C/C=C\[C@H]2C)cc1	n[11.4 µM]	n[11.4 µM]	n[11.4 µM]	x	x	n[11.4 µM]
Cn1c(C(=O)N2CCCC(C(=O)NCCCc3ccccc3)C2)cc2sccc21 (stereo not drawn)	n	u	n	n	n	u
COc1cc2nc(N(C)CCCNC(=O)[C@@H]3CCCO3)nc(N)c2cc1OC	n	n	n	n	x	n
O=C(OCc1nnc(-c2ccccc2)o1)C1=COCCO1	n	n	n	n	n	n
CC(C)C[C@H](NC(=O)[C@@H](NC(=O)N[C@@H](Cc1ccccc1)C(=O)O)[C@H]1CCN=C(N)N1)C(=O)N[C@H](C=O)Cc1ccccc1	x	n	n[11.4 µM]	u	x	n
COCCn1nnnc1CN(CCc1ccccc1)Cc1cc2ccc(C)cc2[nH]c1=O	n	n	n	n	n	n
COc1ccc(-n2c(=O)cnc3cnc(N4CCN(C)CC4)nc32)cc1	n	n	n[11.4 µM]	n	x	n
Nc1ccc(N=Nc2ccc(-c3ccc(O)cc3)cc2)c2ccc(S(=O)(=O)O)cc12	n[11.4 µM]	n[11.4 µM]	3.2µM	2.5µM	x	n[11.4 µM]
CC1(C(=O)CSc2nc3ccccc3s2)CCC(=O)O1 (stereo not drawn)	x	x	n	x	10.2	x
CCOC(=O)C1CCCN(c2ncnc3c2[nH]c2cccc(OC)c23)C1 (stereo not drawn)	n	n	n	n	x	n
Fc1ccc(CSc2nnc(-c3cnccn3)n2Cc2ccco2)cc1	n	n	n	n	n	n
O=c1c2c([nH]c3ccc(Br)cc13)CCCC2	n	n	n	n	x	n
Cc1nc2cc(CO)ccc2s1	n	n	n	n	n	n
CC(=O)c1cccc(S(=O)(=O)NCC(c2ccco2)N2CCCCC2)c1 (stereo not drawn)	n	n	n	n	n	n
Cc1cc(C)n2nc(SCc3cc(=O)n4c(C)cccc4n3)nc2n1	n	n	n	n	n	n
Cc1cc(C)n(-c2cc(-c3ccccc3)nc(C)n2)n1	n	n	n	n	n	x
SMILES	ALOX15 inhib	HEK293 cAMP cs	FLuc inh	Tau fil binding	Bst PK mod	TSHR agonist
CC(=NC1CCCCC1)C1=C(O)c2ccccc2C1=O	n	n	7.94µM	15.8µM	x	n
Cc1cc(CN2CCCCC2)c(O)c(CN2CCCCC2)c1	n[11.4 µM]	n[11.4 µM]	n[11.4 µM]	n[11.4 µM]	x	n[11.4 µM]
O=C1c2ccccc2-c2cc([N+](=O)[O-])c([N+](=O)[O-])cc21	n[11.4 µM]	n[11.4 µM]	n[11.4 µM]	3.98µM	x	n[11.4 µM]
O=C(Oc1cccc2cccnc12)c1ccc2c(c1)OCCO2	n	n	n	n	10	n
COc1cc(C2C(C#N)=C(N)Oc3c2oc(CO)cc3=O)ccc1OC(C)C (stereo not drawn)	20µM	n	n	n	n	n[11.4 µM]
Cc1nc2ncnn2c(N2CCC(C(=O)NC3CCCC3)CC2)c1Cc1ccccc1	n	n	n	n	n	n
Cn1c(NCc2cccs2)nc2ccccc21	n	u	n	n	n	u
Cc1ccc(C2C3=C(CC(C)(C)CC3=O)Nc3[nH]c(=S)[nH]c(=O)c32)cc1 (stereo not drawn)	20µM	n	n	n	n	n
O=C(CN(C(=O)c1cc2c(s1)CCC2)C1CCCC1)NCc1cccs1	n	32µM	n	n	n	u
CN(C)c1ccc(-c2nccc(NCc3cccs3)n2)cc1	u	n	0.5µM	n	x	n
COc1ccc(NC(=O)Nc2cc(C)ccn2)cc1	n	n	1.6µM	n	x	n
O=C(CCc1ccccc1)Nc1c(F)c(F)c(F)c(F)c1F	n	16µM	n	n	x	u
COCCNc1ncnc2ccc(-c3c(C)noc3C)cc12	n	n	n[2.29 µM]	n	x	n
C[C@@H](C1=C(CCN(C)C)Cc2ccccc21)c1ccccn1	n	u	n	u	x	u
COc1ncc2nc(-c3ccccc3)c(=O)n(C3CC3)c2n1	n	n	n[11.4 µM]	n	x	n
Cc1ccc(OCc2nnc(SCc3nc4ccccc4[nH]3)n2Cc2ccco2)cc1	n	31.6µM	n	n	n	u
Cc1cc(C)nc(SCc2nnc(SCc3ccccc3Cl)o2)n1	n	20µM	n	n	n	u
O=S1(=O)N=C(Nc2ccc(N3CCOCC3)cc2)c2ccccc21	n	n	12.6µM	n	x	n
CCOC(=O)c1c(N)sc(C(=O)Nc2ccc3c(c2)OCO3)c1C	n	n	0.79µM	n	1	n
COc1ccc(CNc2ccnc(-c3c(C)noc3C)n2)c(OC)c1	25µM	n	n[2.29 µM]	n	x	x
CC1CC2(CC(C)(C(=O)CSc3nc4ccccc4s3)OC2=O)C(=O)O1 (stereo not drawn)	n	n	n	n	n	n
O=C1c2ccccc2S(=O)(=O)N1Cc1nnc(-c2ccccc2Br)o1	n	u	n	n	x	u
